Here are results for 40 compounds from the supplement of paper PMC9023506.

Where a name gives a salt, the structure may show the parent alone.

In the assay the test system is Danio rerio larvae (5 dpf). The experiment in a line: optomotor response to fast red moving lines, difference vs DMSO (percentage points (treated minus DMSO)); higher = more of the behaviour than the DMSO vehicle control. The following applies: 10 µM; exposure time: 3 h pre-incubation + 3 h imaging. How it is done: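 5-dpf wild-type zebrafish larvae were imaged in 96-well plates. They were treated with 190 Tocris FDA-approved drugs at 10 µM (1 µl/ml DMSO) for 3 h before and 3 h during imaging at 28.5 °C, 48 larvae per drug. Automated image analysis gave % time moving and optomotor responses. Values are drug group mean minus DMSO vehicle mean (n=844), in percentage points, for 10 behaviours.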
Consider `Brc1c(NC2=NCCN2)ccc2nccnc12`, for which the optomotor response was 16.1.
To `CCOC(=O)C1=C(C)NC(C)=C(C(=O)OC)C1c1cccc(Cl)c1Cl` (stereo not given) [Felodipine] belongs -15.9; to `O=c1[nH]c(=O)n([C@H]2C[C@H](O)[C@@H](CO)O2)cc1C(F)(F)F` [Trifluorothymidine], -0.769.
As for `C[C@H](Cc1cc2c(c(C(N)=O)c1)N(CCCO)CC2)NCCOc1ccccc1OCC(F)(F)F` [Silodosin], the figure is 11.4; as for `C[C@@H](O[C@H]1OCCN(Cc2n[nH]c(=O)[nH]2)[C@H]1c1ccc(F)cc1)c1cc(C(F)(F)F)cc(C(F)(F)F)c1` [Aprepitant], 7.32; as for `CC(=O)Oc1cc2c(s1)CCN(C(C(=O)C1CC1)c1ccccc1F)C2` (stereo not given) [Prasugrel], -8.05.
As for `CC(C)COCC(CN(Cc1ccccc1)c1ccccc1)N1CCCC1` (stereo not given) [Bepridil hydrochloride], the figure is 7.72; as for `Cn1cnc([N+](=O)[O-])c1Sc1ncnc2[nH]cnc12` [Azathioprine], 9.79.
With `Cc1ccc(NC(=O)c2ccc(CN3CCN(C)CC3)cc2)cc1Nc1nccc(-c2cccnc2)n1` [Imatinib mesylate], the optomotor response is 1.11.
Regarding `Cc1ccsc1C(=CCCN1CCC[C@@H](C(=O)O)C1)c1sccc1C` [Tiagabine hydrochloride], the optomotor response is 21.7.
To `Cc1ccc(O)c([C@H](CCN(C(C)C)C(C)C)c2ccccc2)c1` [Tolterodine L-tartrate] belongs 2.15.
As for `NS(=O)(=O)c1cc2c(cc1Cl)NC(C1CC3C=CC1C3)NS2(=O)=O` (stereo not given) [Cyclothiazide], the figure is -3.47.
Turning to `C=CC(=O)N1CCC[C@@H](n2nc(-c3ccc(Oc4ccccc4)cc3)c3c(N)ncnc32)C1` [Ibrutinib], the optomotor response was -0.957.
For the compound `CN(C)C(=N)NC(=N)N` [Metformin hydrochloride], the optomotor response was 10.2.
In the case of `CC(=O)Oc1ccccc1C(=O)O` [Aspirin], the optomotor response is -7.85.
For `CCCCNc1cc(C(=O)O)cc(S(N)(=O)=O)c1Oc1ccccc1` [Bumetanide], the optomotor response is -7.16.
As for `CC[C@H](C)C(=O)O[C@H]1C[C@@H](C)C=C2C=C[C@H](C)[C@H](CC[C@@H]3C[C@@H](O)CC(=O)O3)[C@H]21` [Lovastatin], the figure is -4.95; as for `CN1CC(=O)N2[C@H](c3ccc4c(c3)OCO4)c3[nH]c4ccccc4c3C[C@@H]2C1=O` [Tadalafil], -10.2; as for `CCOC(=O)C1=C(COCCN)NC(C)=C(C(=O)OC)C1c1ccccc1Cl` (stereo not given) [Amlodipine besylate], 7.5.
To `Cc1ccc(N(CC2=NCCN2)c2cccc(O)c2)cc1` [Phentolamine Mesylate] belongs 7.53; to `CC(C)C(=O)OCC(=O)[C@@]12O[C@H](C3CCCCC3)O[C@@H]1C[C@H]1[C@@H]3CCC4=CC(=O)C=C[C@]4(C)[C@H]3[C@@H](O)C[C@@]12C` [Ciclesonide], -3.93; to `COc1ccc([C@@H]2Sc3ccccc3N(CCN(C)C)C(=O)[C@@H]2OC(C)=O)cc1` [Diltiazem hydrochloride], -0.971.
Turning to `CC(C)c1ccc2oc3nc(N)c(C(=O)O)cc3c(=O)c2c1` [Amlexanox], the optomotor response is -1.36.
Turning to `COc1cc(N)c(Cl)cc1C(=O)NC1CCN(CCCOc2ccc(F)cc2)CC1OC` (stereo not given) [Cisapride], the optomotor response came out at 9.11.
As for `CCCCCCCN(CC)CCCC(O)c1ccc(NS(C)(=O)=O)cc1` (stereo not given) [Ibutilide hemifumarate], the figure is 3.06; as for `CNC(=O)c1ccccc1Sc1ccc2c(/C=C/c3ccccn3)n[nH]c2c1` [Axitinib], -2.38; as for `CN(C)CCC[C@@]1(c2ccc(F)cc2)OCc2cc(C#N)ccc21` [Escitalopram oxalate], -7.01.
To `CCc1nc(N)nc(N)c1-c1ccc(Cl)cc1` [Pyrimethamine] belongs 9.74; to `CO[C@H]1/C=C/O[C@@]2(C)Oc3c(C)c(O)c4c(O)c(c5c(nc6cc(C)ccn65)c4c3C2=O)NC(=O)/C(C)=C\C=C\[C@H](C)[C@H](O)[C@@H](C)[C@@H](O)[C@@H](C)[C@H](OC(C)=O)[C@@H]1C` [Rifaximin], -3.87.
To `CCc1ccc(CCOc2ccc(CC3SC(=O)NC3=O)cc2)nc1` (stereo not given) [Pioglitazone hydrochloride] belongs -6.55; to `Nc1nc2c(ncn2COCCO)c(=O)[nH]1` [Acyclovir], 4.83.
As for `CN1CCC[C@@H]1Cc1c[nH]c2ccc(CCS(=O)(=O)c3ccccc3)cc12` [Eletriptan hydrobromide], the optomotor response was -9.58.
To `CCOC(=O)[C@H](CCc1ccccc1)N[C@H]1CCc2ccccc2N(CC(=O)O)C1=O` [Benazepril hydrochloride] belongs -1.29.
For the compound `Nc1cc(N2CCCCC2)nc(N)[n+]1[O-]` [Minoxidil], the optomotor response came to 2.09.
To `COc1ccccc1OCCNCC(O)COc1cccc2[nH]c3ccccc3c12` (stereo not given) [Carvedilol] belongs -10.6; to `CS(=O)(=O)CCNCc1ccc(-c2ccc3ncnc(Nc4ccc(OCc5cccc(F)c5)c(Cl)c4)c3c2)o1` [Lapatinib], -0.638; to `CC(C)(C)NC(=O)[C@@H]1C[C@@H]2CCCC[C@@H]2CN1C[C@@H](O)[C@H](Cc1ccccc1)NC(=O)[C@H](CC(N)=O)NC(=O)c1ccc2ccccc2n1` [Saquinavir mesylate], -8.88.
To `CCCc1nc(C(C)(C)O)c(C(=O)O)n1Cc1ccc(-c2ccccc2-c2nnn[nH]2)cc1` [Olmesartan] belongs -5.64.
As for `O=c1n(CCCN2CCN(c3cccc(Cl)c3)CC2)nc2ccccn12` [Trazodone hydrochloride], the figure is 5.34; as for `CC1(C)O[C@@H]2[C@@H](CO[C@@]3(COS(N)(=O)=O)OC(C)(C)O[C@@H]23)O1` [Topiramate], -10.6.
